Source: PubChem (National Center for Advancing Translational Sciences (NCATS))
In the library only some 22% were active in any assay of this set; here they are far more common.
CHX counter = Cycloheximide Counterscreen for Small Molecule Inhibitors of Shiga Toxin. cell reporter, cycloheximide protein synthesis inhibition counterscreen. max response, %. 300,000 compounds, 12% hits. AID 2314, 2010; in the data active = max response mostly above about 13%, no sharp cut-off; inactive = mostly below about 14%; note: read at 38.3 µM for the half of the compounds with a filed dose; 0% is about no effect
Pf growth 48h = Primary qHTS for delayed death inhibitors of the malarial parasite plastid, 48 hour incubation; Potency, µM (doses to about 28.7 µM), inactives show at the top dose activity change, negative = inhibition, usual class: inhibitors; P. falciparum luciferase growth in erythrocytes, 48 h; 310,000 compounds, 5.9% hits; note: potency is the fitted concentration of half-maximal effect; % is set by controls: 0 for no effect and ±100 for the full control effect
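First compound was added to culture medium, then infected red cells at 0.1% parasitemia and 2% hematocrit (final). After incubation at 37 C under 5% CO2, luciferase detection reagent was dispensed and light output recorded.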
LmPK inh = qHTS Assay for Inhibitors of Leishmania Mexicana Pyruvate Kinase (LmPK). Q27686. purified LmPK, Kinase-Glo ATP luminescence, 1 h. Potency, µM (top dose mostly 57.5 µM), without a hit: at the highest dose activity change, negative = inhibition, actives largely listed as inhibitors. 290,000 compounds, 0.37% hits. AID 1721, 2009; note: potency is the fitted concentration of half-maximal effect; % is set by controls: 0 for no effect and ±100 for the full control effect
Target sequence (Q27686 whole entry, looked up): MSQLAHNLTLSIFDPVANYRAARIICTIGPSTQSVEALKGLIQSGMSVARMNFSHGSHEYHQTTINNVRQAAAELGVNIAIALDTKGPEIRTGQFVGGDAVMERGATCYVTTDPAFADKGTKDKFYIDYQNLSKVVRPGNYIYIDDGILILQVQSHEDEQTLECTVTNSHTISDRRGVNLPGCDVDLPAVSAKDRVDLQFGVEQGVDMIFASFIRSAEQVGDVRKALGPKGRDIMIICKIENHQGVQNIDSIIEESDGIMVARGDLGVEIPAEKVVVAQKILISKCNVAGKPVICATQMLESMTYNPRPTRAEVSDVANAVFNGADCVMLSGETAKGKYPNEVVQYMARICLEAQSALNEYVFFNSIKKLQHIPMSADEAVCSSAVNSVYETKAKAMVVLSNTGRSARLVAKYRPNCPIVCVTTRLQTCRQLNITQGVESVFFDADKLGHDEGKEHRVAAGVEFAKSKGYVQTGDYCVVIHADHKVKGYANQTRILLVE
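In 50 mM imidazole pH 7.2 with 7 mM MgCl2, LmPK (0.1 nM) turned over PEP (0.5 mM) and ADP (0.1 mM) for 1 h at room temperature. Luciferase read-out of ATP.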
Shiga toxin inh = A qHTS for Small Molecule Inhibitors of Shiga Toxin; inhibition, % at 38.7 µM; AID 2315, 2010; 290,000 compounds, 9.2% hits; Vero cells, Shiga toxin protein synthesis inhibition reporter; in the data active = inhibition mostly above about 28%, no sharp cut-off; inactive = mostly below about 43%; note: 0% is about no effect
Pf growth 96h = Primary qHTS for delayed death inhibitors of the malarial parasite plastid, 96 hour incubation; P. falciparum luciferase reporter growth, 96 h; Potency, µM (titrated, usually from 28.7 µM), without a hit: top-dose activity change, negative = inhibition, hits mostly inhibitors; 320,000 compounds, 6.9% hits; note: potency is the fitted concentration of half-maximal effect; % is set by controls: 0 for no effect and ±100 for the full control effect
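96 h incubation, 37 C, 5% CO2, of luciferase-reporter P. falciparum-infected RBCs (2% hematocrit, 0.05% parasitemia final) with test compounds; endpoint luminescence.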
Numbers without * were called inactive; i = inactive; ? = inconclusive; . = not tested or not shown; [ ] = remark or other dose. Unless noted, calls come from the whole dose curve; as a rule, active = well fitted inhibition curve with a large enough effect; inconclusive = small, poorly fitted or top-dose-only effect, or another doubt; inactive = no such curve, though single readings can be large or run the other way.

SMILES	CHX counter	Pf growth 48h	LmPK inh	Shiga toxin inh	Pf growth 96h
COc1cc(OC)cc(-c2nnc3n2N=C(c2c(OC)cccc2OC)CS3)c1	-3.2	.	.	-4.4	.
CCN(CC)CCCN(C(=O)c1cccc(C)c1)c1nc(-c2ccc(OC)cc2)cs1	-8.8	?	2.3%	.	4.15µM*
O=C(NCCCN1CCOCC1)c1ccc(-n2nc(C(F)(F)F)cc2-c2cccs2)cc1	-2.0	9.28µM*	3.3%	-15.5	.
Cc1csc(SCc2nnc(-c3ccc(Cl)cc3)o2)n1	31.8*	.	5.4%	91.5*	41.3%
CC1CN(CCCCOc2ccc3ccccc3c2)CC(C)O1 (stereo not drawn)	22.1*	12.2%	-3.5%	21.3	140.0%
CCOc1ccc(C(C)NC(=S)NC2CCCCC2)cc1OCC (stereo not drawn)	-4.1	0.0828µM*	-4.2%	1.2	?
C/C(N)=C(/C#N)C(=O)COC(=O)c1cc2c(s1)CCCC2	34.7*	92.6%	13.3%	60.1*	126.7%
COc1ccccc1C(=O)N/N=C(\C)CC(=O)Nc1ccc2c(c1)OCCO2	9.4	18.2%	-3.0%	29.9	?
O=C(Nc1ccc(F)c([N+](=O)[O-])c1)c1ccc2c(c1)OCCO2	33.1*	66.9%	7.2%	54.8*	-24.8%
O=C(NC(=S)Nc1cc([N+](=O)[O-])ccc1Cl)c1ccccc1	41.2*	.	5.5%	62.3*	.
COc1cccc(CNc2ncc(Br)cc2Br)c1O	65.6*	82.6%	4.9%	61.4*	108.3%
O=C1NC(c2ccccc2)=C(c2ccc3ccccc3n2)C(c2ccccc2)N1 (stereo not drawn)	-2.3	11.7µM*	-2.4%	-8.6	5.22µM*
CCC1(C)N=C(c2ccc3c(c2)OCO3)CC(c2ccccc2O)N1 (stereo not drawn)	44.3*	4.65µM*	10µM*	65.9*	.
CCCCN(C(=O)C1=NN(c2ccccc2)C(=O)CC1)c1c(N)n(CC(C)C)c(=O)[nH]c1=O	.	5.7%	.	.	-7.3%
O=C(NC1CCN(C(=O)N2c3ccccc3Sc3ccccc32)CC1)c1ccccc1F	-0.7	2.94µM*	3.9%	-5.2	?
CC1CCN(C(=O)c2[nH]cnc2C(=O)Nc2cccc(Cl)c2)CC1	.	-7.3%	.	.	32.6%
CCc1ccc(-c2cc3c(=O)n(CC(=O)NCCCN4CCC(Cc5ccccc5)CC4)nc(C)n3n2)cc1	0.5	?	1.6%	-6.1	?
CCCCCn1c(=O)c(C(=O)Nc2ccccc2S(N)(=O)=O)c(O)c2ccccc21	17.5*	32.7%	-4.1%	84.3*	8.0%
CCc1c(C)nc(N2CCN(c3ccc(Cl)cc3)CC2)[nH]c1=O	-0.8	-132.1%	-1.0%	-16.5	0.0%
COc1ccccc1N1CCN(C2CCCN(C(=O)CCC(=O)N(C)C)C2)CC1 (stereo not drawn)	-1.2	-22.1%	-0.5%	-5.6	-12.6%
c1ccc(CNCC2COc3ccccc3O2)cc1 (stereo not drawn)	2.2	12.9%	0.6%	49.2*	70.9%
O=C(CSc1ccc(C(F)(F)F)cc1[N+](=O)[O-])N1CCOCC1	0.5	60.7%	8.6%	.	?
CCOC(=O)C1=CC[C@H]2c3c(c4ccccc4n3C)C(=O)C1N2C	.	20.9%	.	.	?
CCCCN(CC)CCNC(=O)c1cc2c(-c3ccccc3F)nn(C)c2s1	-0.3	2.08µM*	2.4%	-4.0	22.2%
CC(=O)c1ccc(NC(=O)/C=C/c2ccc(C)cc2)cc1	7.0	-3.7%	2.2%	47.5	30.8%
SMILES	CHX counter	Pf growth 48h	LmPK inh	Shiga toxin inh	Pf growth 96h
COC(=O)c1ccc(COc2cc(O)c3c(c2)OC(C)(C)CC3=O)cc1	16.7	?	8.6%	-3.9	.
CC(=O)/C(C#N)=C1\NC(=O)C(Cc2ccccc2C)S1 (stereo not drawn)	16.2*	?	5.2%	26.7	-18.4%
CC(=O)Nc1nnc(SCc2cccc(F)c2)s1	13.4	0.0%	-3.1%	20.8*	61.4%
COC(=O)c1cccc(NC(=O)c2cccc(OC)c2)c1	53.4*	159.8%	?	104.2*	26.6%
COc1ccc(Nc2cc(C)c3ccccc3n2)cc1	41.5*	5.5%	1.5%	103.3*	-17.0%
Cc1ccc(/C(N)=N/OC(=O)c2ccc3ccccc3c2)cc1	12.1	?	-11.8%	10.2	-20.2%
COc1ccc(Nc2c3ccccc3nc3ccccc23)cc1	22.5*	4.15µM*	7.2%	44.5*	42.7%
C=C(C)COc1ccc(-c2nc(N)nc(C)c2Oc2ccccc2OC)c(O)c1	1.4	?	1.6%	22.8	9.9%
Cn1c(SC(C(=O)Nc2ccc(F)cc2)c2ccccc2)nc2ccccc21 (stereo not drawn)	6.9	?	5.3%	-5.8	?
CCOC(=O)C1(CCc2ccccc2)CCN(C(=O)CN2CCOC2=O)CC1	21.0*	26.2%	4.9%	46.2	1.65µM*
NC(=O)c1ccccc1N/C=C/C(=O)c1ccco1	30.0*	106.6%	?	68.8*	-10.8%
Cn1c(/N=C/c2cc(Cl)ccc2O)nc2ccccc21	-1.3	5.5%	-10.0%	-8.6	.
O=C(Nc1cc(N2CCOCC2)ncn1)c1ccccc1	15.7*	184.8%	-4.9%	40.9	4.9%
COc1cc(/C=C/C(=O)OCC(=O)Nc2c(C)n(C)n(-c3ccccc3)c2=O)cc(OC)c1OC	.	?	.	.	10.4µM*
O=S(=O)(c1cccc2nonc12)N1CCCCCC1	-4.2	-2.0%	0.4%	-4.1	?
CC1Cc2cc(/C(O)=C3/C(=O)C(=O)N(CCCn4ccnc4)C3c3ccco3)ccc2O1 (stereo not drawn)	33.2*	225.9%	3.4%	113.5*	0.208µM*
Cc1cc(C)c(S(=O)(=O)/N=C2/C=C(Sc3ncn[nH]3)C(=O)c3ccccc32)cc1C	32.6*	1.65µM*	7.94µM*	48.3*	10.4µM*
COCCn1c(-c2ccc3ccccc3c2)nc2c1c(=O)[nH]c(=O)n2CC(C)C	-6.2	?	-1.1%	-3.3	?
COc1cccc(N2CCN(S(=O)(=O)c3ccc(-n4cnnn4)cc3)CC2)c1	-1.9	14.4%	6.3%	-6.1	48.3%
CN1CCN(c2ccc(S(=O)(=O)N3CCCCC3)cc2NC(=O)c2cccc([N+](=O)[O-])c2)CC1	-2.4	-23.4%	3.7%	-8.6	0.0%
COc1cccc(C(=O)Nc2ccc3c(c2)C(=O)c2ccccc2C3=O)c1	31.1*	108.4%	-3.1%	37.6*	?
COC(=O)C(=O)Nc1nnc(COc2ccccc2)s1	-2.2	0.5%	-3.3%	1.4	0.0%
CCOc1cc(S(=O)(=O)N2CCCCCC2)ccc1F	-1.1	.	2.1%	-6.5	?
COc1ccc(CNc2ncc(-c3ccc(Br)cc3)n2C)cc1OC	-1.6	?	0.2%	-6.8	13.1µM*
